# According to article PMC7862700, “An all-to-all approach to the identification of sequence-specific readers for epigenetic DNA modifications on cytosine”:
# Columns and labels:
# Assay in all cases: DAPPL (digital affinity profiling via proximity ligation, sequencing); 10 mM Tris-HCl pH 7.5, 50 mM NaCl, 1 mM DTT, 4% glycerol, room temperature, 30 min; GST-TFs on glutathione beads, 16-mer random dsDNA library, 0.1% formaldehyde crosslink after washing; high values mean tight binding
# [1] = target: T1, FLI1 (Homo sapiens, UniProt Q01543 1-452); conditions: protein: recombinant; tags: N-terminal GST; dsDNA, one strand shown
# T1 sequence: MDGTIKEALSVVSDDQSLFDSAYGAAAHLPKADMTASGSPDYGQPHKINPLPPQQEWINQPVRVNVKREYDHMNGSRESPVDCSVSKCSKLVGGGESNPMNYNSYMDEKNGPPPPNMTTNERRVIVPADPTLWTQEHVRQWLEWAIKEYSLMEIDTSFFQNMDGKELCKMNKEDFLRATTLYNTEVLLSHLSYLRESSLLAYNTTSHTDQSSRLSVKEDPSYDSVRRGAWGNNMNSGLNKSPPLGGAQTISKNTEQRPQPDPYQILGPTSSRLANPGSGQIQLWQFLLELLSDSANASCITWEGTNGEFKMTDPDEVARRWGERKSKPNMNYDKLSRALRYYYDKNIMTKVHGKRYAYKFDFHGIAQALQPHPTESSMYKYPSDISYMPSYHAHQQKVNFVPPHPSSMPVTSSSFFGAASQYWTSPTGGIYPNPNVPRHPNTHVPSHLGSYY
# Outline: (§1)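 In yeast, human transcription factors were expressed with a GST fusion, then pulled down on glutathione beads and given DNA barcodes. Pooled with a tag-only sample, they were exposed to 200 nmole of a 16-mer random double-stranded DNA library (Tris/NaCl/DTT/glycerol buffer, room temperature, 30 min), washed, crosslinked with 0.1% formaldehyde, proximity-ligated using BsaI/T4 ligase for 1 h at 37 °C, PCR-amplified and read on an Illumina NextSeq500. Each hexamer's frequency of reads for a factor, divided by the matching frequency for the tag-only sample, gives the binding signal.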
# [2] = target: T2, ELK1 (Homo sapiens, UniProt P19419 1-428); conditions: protein: recombinant; tags: N-terminal GST; dsDNA, one strand shown
# T2 sequence: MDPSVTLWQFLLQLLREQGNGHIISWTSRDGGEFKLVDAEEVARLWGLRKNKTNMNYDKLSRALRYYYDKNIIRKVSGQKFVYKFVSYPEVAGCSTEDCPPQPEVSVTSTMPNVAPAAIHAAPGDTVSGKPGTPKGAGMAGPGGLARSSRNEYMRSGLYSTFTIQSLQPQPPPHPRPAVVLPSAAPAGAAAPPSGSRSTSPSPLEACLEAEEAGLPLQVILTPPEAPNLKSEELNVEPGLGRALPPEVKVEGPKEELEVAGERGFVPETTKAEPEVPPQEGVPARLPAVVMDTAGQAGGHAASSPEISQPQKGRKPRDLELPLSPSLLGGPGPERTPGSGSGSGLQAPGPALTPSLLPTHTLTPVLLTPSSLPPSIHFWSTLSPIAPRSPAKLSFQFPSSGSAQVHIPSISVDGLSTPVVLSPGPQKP
# Outline: as §1
# [3] = target: T3, GABPA (Homo sapiens, UniProt Q06546 1-454); conditions: protein: recombinant; tags: N-terminal GST; dsDNA, one strand shown
# T3 sequence: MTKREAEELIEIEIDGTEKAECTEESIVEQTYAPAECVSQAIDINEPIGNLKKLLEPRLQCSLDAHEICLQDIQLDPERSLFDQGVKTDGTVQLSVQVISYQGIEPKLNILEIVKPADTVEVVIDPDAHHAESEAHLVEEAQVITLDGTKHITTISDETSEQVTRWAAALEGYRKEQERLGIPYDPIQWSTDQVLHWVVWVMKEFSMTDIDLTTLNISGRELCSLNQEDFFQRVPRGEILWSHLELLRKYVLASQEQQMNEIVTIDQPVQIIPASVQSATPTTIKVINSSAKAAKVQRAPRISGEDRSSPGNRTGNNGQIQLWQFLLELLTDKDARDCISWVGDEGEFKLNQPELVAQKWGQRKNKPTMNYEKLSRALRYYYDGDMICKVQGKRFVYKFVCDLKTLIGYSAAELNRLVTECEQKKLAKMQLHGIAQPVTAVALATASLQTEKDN
# Outline: as §1
# [4] = target: T4, ERG (Homo sapiens, UniProt P11308 1-479); conditions: protein: recombinant; tags: N-terminal GST; dsDNA, one strand shown
# T4 sequence: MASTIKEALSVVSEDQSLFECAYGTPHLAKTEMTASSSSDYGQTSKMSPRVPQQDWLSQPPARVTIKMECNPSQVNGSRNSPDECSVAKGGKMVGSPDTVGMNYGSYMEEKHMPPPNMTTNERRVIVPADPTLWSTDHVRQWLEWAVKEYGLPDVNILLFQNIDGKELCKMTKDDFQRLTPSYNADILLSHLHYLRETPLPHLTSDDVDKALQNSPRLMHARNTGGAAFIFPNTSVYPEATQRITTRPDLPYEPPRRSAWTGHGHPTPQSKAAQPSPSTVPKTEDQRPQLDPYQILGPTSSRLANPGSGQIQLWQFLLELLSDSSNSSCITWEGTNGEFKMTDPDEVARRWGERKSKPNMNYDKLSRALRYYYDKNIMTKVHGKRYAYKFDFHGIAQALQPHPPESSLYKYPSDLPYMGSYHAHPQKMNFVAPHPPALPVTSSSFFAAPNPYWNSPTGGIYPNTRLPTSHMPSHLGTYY
# Outline: as §1
# [5] = target: ELF1 (Homo sapiens, UniProt P32519 1-619); conditions: protein: recombinant; tags: N-terminal GST; dsDNA, one strand shown
# Outline: as §1
# [6] = target: T5, EHF (Homo sapiens, UniProt Q9NZC4 1-300); conditions: protein: recombinant; tags: N-terminal GST; dsDNA, one strand shown
# T5 sequence: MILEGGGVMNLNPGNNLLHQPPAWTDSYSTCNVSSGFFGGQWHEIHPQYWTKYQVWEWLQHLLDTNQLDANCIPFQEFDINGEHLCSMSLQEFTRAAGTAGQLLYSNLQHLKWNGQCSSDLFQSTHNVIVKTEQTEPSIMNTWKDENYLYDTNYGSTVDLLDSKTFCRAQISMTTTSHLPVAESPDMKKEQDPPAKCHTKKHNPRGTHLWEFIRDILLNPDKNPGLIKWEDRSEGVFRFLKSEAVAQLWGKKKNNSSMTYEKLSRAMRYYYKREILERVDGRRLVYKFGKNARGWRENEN
# Outline: as §1
# [7] = target: SPI1 (Homo sapiens, UniProt P17947 1-270); conditions: protein: recombinant; tags: N-terminal GST; dsDNA, one strand shown
# Outline: as §1
# [8] = target: SPIB (Homo sapiens, UniProt Q01892 1-262); conditions: protein: recombinant; tags: N-terminal GST; dsDNA, one strand shown
# Outline: as §1
# [9] = target: T6, ELK3 (Homo sapiens, UniProt P41970 1-407); conditions: protein: recombinant; tags: N-terminal GST; dsDNA, one strand shown
# T6 sequence: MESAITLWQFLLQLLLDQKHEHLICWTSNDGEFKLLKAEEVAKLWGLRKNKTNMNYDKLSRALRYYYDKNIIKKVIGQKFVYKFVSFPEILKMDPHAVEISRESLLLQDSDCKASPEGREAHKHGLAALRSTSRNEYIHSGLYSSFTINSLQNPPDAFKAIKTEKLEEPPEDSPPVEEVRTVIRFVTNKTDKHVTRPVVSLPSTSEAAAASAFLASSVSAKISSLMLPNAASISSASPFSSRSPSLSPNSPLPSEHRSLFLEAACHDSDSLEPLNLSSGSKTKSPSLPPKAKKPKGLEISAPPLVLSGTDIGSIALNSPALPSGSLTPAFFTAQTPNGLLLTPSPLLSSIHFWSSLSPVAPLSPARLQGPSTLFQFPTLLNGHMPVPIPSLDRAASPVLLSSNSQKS
# Outline: as §1
# [10] = target: T7, FEV (Homo sapiens, UniProt Q99581 1-238); conditions: protein: recombinant; tags: N-terminal GST; dsDNA, one strand shown
# T7 sequence: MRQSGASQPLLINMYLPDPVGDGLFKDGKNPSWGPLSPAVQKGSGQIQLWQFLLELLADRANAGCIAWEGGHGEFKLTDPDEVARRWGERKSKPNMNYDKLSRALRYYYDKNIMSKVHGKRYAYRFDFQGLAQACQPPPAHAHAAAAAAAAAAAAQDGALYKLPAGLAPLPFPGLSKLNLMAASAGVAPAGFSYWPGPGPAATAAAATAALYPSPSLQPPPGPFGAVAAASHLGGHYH
# Outline: as §1
# [11] = target: ETV5 (Homo sapiens, UniProt P41161 1-510); conditions: protein: recombinant; tags: N-terminal GST; dsDNA, one strand shown
# Outline: as §1
# [12] = target: HSF1 (Homo sapiens, UniProt Q00613 1-529); conditions: protein: recombinant; tags: N-terminal GST; chain copies: 3; dsDNA, one strand shown
# Outline: as §1
# [13] = target: T8, SPIC (Homo sapiens, UniProt Q8N5J4 1-248); conditions: protein: recombinant; tags: N-terminal GST; dsDNA, one strand shown
# T8 sequence: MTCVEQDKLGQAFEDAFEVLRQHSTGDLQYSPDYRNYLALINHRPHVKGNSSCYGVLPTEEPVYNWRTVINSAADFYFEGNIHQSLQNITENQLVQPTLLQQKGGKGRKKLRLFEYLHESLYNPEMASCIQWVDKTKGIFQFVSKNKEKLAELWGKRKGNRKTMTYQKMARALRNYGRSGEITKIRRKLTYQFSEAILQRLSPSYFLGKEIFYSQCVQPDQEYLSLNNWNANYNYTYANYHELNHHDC
# Outline: as §1
# [14] = target: ELF4 (Homo sapiens, UniProt Q99607 1-663); conditions: protein: recombinant; tags: N-terminal GST; dsDNA, one strand shown
# Outline: as §1
# [15] = target: T9, ELK4 (Homo sapiens, UniProt P28324-2 1-405); conditions: protein: recombinant; tags: N-terminal GST; dsDNA, one strand shown
# T9 sequence: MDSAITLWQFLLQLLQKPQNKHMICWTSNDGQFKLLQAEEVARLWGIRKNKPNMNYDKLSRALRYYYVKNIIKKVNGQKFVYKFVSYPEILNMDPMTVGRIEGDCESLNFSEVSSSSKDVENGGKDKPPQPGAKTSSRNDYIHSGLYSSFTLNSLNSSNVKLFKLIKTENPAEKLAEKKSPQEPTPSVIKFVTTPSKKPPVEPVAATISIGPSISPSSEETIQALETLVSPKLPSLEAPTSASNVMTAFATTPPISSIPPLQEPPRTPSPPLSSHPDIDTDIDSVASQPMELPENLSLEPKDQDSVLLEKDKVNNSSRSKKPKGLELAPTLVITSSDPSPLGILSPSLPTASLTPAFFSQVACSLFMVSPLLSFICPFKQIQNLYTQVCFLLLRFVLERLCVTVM
# Outline: as §1
# [16] = target: T10, ETV2 (Homo sapiens, UniProt O00321 1-342); conditions: protein: recombinant; tags: N-terminal GST; dsDNA, one strand shown
# T10 sequence: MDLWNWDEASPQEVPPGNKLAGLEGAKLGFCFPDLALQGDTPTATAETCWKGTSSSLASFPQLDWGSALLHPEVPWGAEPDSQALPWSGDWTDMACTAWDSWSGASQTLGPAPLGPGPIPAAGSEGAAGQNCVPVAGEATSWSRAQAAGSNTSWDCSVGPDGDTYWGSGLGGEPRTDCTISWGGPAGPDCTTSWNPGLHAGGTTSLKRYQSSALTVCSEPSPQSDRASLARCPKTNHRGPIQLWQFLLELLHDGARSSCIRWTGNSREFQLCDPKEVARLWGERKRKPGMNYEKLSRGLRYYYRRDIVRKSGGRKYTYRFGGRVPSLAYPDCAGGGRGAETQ
# Outline: as §1
# [17] = target: T11, ELF3 (Homo sapiens, UniProt P78545 1-371); conditions: protein: recombinant; tags: N-terminal GST; dsDNA, one strand shown
# T11 sequence: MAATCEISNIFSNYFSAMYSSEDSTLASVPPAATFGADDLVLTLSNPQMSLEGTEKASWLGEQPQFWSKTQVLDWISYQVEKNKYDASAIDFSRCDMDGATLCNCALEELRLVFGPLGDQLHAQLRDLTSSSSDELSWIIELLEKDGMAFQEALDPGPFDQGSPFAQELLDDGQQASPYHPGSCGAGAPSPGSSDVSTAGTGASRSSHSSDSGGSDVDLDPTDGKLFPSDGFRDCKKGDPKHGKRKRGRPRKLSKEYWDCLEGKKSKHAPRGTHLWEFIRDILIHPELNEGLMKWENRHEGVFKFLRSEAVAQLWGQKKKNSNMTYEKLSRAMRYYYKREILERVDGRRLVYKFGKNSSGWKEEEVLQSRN
# Outline: as §1
# [18] = target: CRX (Homo sapiens, UniProt O43186 1-299); conditions: protein: recombinant; tags: N-terminal GST; dsDNA, one strand shown
# Outline: as §1
# [19] = target: ETV1 (Homo sapiens, UniProt P50549 1-477); conditions: protein: recombinant; tags: N-terminal GST; dsDNA, one strand shown
# Outline: as §1
# Sequence of HSF1 (Q00613 whole entry): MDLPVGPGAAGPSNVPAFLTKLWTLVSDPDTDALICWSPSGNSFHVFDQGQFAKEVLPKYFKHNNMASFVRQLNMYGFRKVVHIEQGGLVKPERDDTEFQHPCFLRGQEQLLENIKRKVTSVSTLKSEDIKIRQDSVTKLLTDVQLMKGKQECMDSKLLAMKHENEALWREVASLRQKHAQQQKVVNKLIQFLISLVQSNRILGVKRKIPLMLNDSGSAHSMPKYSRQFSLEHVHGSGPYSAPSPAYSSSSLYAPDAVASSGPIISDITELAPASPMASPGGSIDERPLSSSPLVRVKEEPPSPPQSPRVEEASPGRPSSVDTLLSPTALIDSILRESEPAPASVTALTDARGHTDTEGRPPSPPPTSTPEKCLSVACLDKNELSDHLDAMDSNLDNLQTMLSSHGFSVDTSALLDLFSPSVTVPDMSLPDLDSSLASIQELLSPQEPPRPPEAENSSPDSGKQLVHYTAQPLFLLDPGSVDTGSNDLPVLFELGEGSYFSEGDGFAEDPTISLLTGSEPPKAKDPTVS
# Sequence of SPIB (Q01892 whole entry): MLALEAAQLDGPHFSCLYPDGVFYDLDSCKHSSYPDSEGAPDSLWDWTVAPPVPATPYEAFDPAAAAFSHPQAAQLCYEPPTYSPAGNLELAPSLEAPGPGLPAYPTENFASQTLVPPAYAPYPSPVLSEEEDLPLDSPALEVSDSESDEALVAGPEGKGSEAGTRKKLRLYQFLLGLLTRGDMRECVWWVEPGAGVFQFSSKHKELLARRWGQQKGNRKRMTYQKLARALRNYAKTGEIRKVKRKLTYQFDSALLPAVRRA
# Sequence of CRX (O43186 whole entry): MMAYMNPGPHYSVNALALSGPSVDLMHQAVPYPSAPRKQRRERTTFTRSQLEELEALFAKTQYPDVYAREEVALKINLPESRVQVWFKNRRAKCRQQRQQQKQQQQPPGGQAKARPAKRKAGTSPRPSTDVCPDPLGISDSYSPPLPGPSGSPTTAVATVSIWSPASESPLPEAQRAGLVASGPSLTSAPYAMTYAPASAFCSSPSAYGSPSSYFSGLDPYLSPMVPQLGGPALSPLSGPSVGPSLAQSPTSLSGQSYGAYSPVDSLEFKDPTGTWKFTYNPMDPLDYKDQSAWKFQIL
# Sequence of ELF4 (Q99607 whole entry): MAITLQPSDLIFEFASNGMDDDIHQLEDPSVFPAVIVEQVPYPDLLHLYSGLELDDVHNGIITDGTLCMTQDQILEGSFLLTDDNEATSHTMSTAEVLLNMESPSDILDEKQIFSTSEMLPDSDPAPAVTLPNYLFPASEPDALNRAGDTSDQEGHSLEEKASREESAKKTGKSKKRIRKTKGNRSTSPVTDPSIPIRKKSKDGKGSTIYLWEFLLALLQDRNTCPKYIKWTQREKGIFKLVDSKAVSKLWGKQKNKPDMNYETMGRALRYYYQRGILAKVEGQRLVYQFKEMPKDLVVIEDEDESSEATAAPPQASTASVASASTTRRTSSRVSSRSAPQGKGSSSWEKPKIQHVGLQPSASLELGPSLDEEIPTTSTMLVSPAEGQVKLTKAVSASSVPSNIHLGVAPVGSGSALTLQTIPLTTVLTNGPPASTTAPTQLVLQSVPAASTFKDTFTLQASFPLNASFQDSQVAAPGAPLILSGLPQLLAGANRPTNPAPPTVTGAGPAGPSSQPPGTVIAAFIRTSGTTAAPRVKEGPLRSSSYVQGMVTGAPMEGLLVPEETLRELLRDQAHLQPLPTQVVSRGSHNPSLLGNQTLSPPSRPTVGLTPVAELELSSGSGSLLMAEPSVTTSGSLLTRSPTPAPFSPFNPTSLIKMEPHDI
# Sequence of ETV1 (P50549 whole entry): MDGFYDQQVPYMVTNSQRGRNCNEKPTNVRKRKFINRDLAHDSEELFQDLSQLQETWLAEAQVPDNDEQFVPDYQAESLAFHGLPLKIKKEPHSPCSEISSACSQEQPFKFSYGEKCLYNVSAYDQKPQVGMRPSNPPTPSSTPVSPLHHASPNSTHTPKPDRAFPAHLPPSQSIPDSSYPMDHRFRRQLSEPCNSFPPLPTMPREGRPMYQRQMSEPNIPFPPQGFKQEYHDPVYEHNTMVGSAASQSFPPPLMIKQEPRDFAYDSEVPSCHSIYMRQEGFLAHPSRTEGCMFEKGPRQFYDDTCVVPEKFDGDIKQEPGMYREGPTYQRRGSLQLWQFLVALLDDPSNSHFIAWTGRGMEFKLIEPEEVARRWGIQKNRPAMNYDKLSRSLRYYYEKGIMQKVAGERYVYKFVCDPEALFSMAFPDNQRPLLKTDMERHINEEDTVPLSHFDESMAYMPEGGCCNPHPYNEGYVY
# Sequence of ETV5 (P41161 whole entry): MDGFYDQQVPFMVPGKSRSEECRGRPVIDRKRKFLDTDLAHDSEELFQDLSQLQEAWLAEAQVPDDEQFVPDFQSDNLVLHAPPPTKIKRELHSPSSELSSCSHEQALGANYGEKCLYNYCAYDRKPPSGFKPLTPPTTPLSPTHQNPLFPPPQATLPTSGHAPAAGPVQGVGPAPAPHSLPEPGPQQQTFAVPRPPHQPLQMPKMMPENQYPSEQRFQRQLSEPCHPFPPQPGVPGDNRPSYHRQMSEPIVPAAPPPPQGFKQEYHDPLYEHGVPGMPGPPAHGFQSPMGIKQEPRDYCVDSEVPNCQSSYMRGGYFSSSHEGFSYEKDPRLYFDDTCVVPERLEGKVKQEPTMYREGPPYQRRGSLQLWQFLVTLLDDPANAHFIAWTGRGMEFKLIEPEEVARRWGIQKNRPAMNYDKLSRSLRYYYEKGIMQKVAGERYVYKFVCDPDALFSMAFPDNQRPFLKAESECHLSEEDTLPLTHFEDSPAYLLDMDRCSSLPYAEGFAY
# Sequence of ELF1 (P32519 whole entry): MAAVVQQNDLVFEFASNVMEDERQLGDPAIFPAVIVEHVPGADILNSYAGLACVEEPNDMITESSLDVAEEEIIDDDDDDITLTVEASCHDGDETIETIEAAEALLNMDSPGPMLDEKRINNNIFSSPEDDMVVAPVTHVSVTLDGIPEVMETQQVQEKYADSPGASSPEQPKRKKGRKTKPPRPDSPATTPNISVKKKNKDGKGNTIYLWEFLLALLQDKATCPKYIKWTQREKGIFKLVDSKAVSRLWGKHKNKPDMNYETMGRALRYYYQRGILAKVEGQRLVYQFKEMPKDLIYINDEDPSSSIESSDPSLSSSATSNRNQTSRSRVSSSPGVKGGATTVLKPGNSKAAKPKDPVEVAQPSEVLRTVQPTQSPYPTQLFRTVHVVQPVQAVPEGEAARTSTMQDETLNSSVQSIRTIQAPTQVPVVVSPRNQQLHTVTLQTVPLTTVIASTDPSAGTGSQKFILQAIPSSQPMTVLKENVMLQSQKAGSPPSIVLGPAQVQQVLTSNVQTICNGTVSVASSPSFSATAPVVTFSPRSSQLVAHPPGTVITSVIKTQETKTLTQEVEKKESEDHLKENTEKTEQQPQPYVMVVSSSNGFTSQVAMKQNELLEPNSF
sequence,measurement,setting,value
TCTAAT,binding signal,[1],"1.2 fold enrichment (6-mer frequency, TF over GST control)"
same,binding signal,[2],"1.17 fold enrichment (6-mer frequency, TF over GST control)"
same,binding signal,[3],"1.18 fold enrichment (6-mer frequency, TF over GST control)"
same,binding signal,[4],"1.17 fold enrichment (6-mer frequency, TF over GST control)"
same,binding signal,[5],"1.14 fold enrichment (6-mer frequency, TF over GST control)"
same,binding signal,[6],"1.26 fold enrichment (6-mer frequency, TF over GST control)"
same,binding signal,[7],"1.19 fold enrichment (6-mer frequency, TF over GST control)"
same,binding signal,[8],"1.16 fold enrichment (6-mer frequency, TF over GST control)"
same,binding signal,[9],"1.21 fold enrichment (6-mer frequency, TF over GST control)"
same,binding signal,[10],"1.16 fold enrichment (6-mer frequency, TF over GST control)"
same,binding signal,[11],"1.17 fold enrichment (6-mer frequency, TF over GST control)"
same,binding signal,[12],"1.73 fold enrichment (6-mer frequency, TF over GST control)"
same,binding signal,[13],"1.26 fold enrichment (6-mer frequency, TF over GST control)"
same,binding signal,[14],"1.21 fold enrichment (6-mer frequency, TF over GST control)"
same,binding signal,[15],"1.18 fold enrichment (6-mer frequency, TF over GST control)"
same,binding signal,[16],"1.22 fold enrichment (6-mer frequency, TF over GST control)"
same,binding signal,[17],"1.16 fold enrichment (6-mer frequency, TF over GST control)"
same,binding signal,[18],"2.37 fold enrichment (6-mer frequency, TF over GST control)"
same,binding signal,[19],"1.26 fold enrichment (6-mer frequency, TF over GST control)"
